Bioassay records deposited in PubChem by ICCB-Longwood Screening Facility, Harvard Medical School.
Shown is part of a subset that was picked to be rich in hits.
Ba CapD inh = Bacillus anthracis CapD inhibitors, primary screen, biochemical, fluorescence intensity; z-score (concentration not given with the values); AID 492967, 2010; CapD gamma-glutamyltranspeptidase (Bacillus anthracis Ames Ancestor); actives 0.23% (n = 140,000); purified CapD enzyme, fluorescence intensity read-out; stronger effect = lower value; in the data active = z-score mostly below about -2.9, no sharp cut-off; inactive = mostly above about -1.9
Of the large screens only hits and unclear results are named; the others gave an inactive call.

Cc1cc(C(=O)O)ccc1-c1ccc(/C=N/n2cnnc2)o1	none
O=C(O)c1cc(C=Nc2ccc(S(=O)(=O)NC3NC=CS3)cc2)c2c(c1)COCO2 (stereo unspecified)	Ba CapD inh -5.2
O=C(CCC(=O)N1CCC(c2nc(-c3cccnc3)no2)CC1)NCc1ccc(Cl)cc1	none
Cc1cccc(CN2C(=O)/C(=C\c3ccc(C(=O)NCc4cccnc4)cc3)Sc3ccccc32)c1	none
Cc1c(C(=O)/C=C/N(C)C)nnn1-c1ccc(Cl)c(Cl)c1	none
COc1ccc(N(C(=O)C(C)C)S(=O)(=O)c2cccs2)cc1	Ba CapD inh -7
O=C1NCC(=Nc2ccccc2)C(=O)N1	none
CCSc1nc2ccccc2n1CC(=O)Nc1ccc([N+](=O)[O-])cc1	none
CC1C/C(=C/c2ccco2)C(C)N(C)C1 (stereo unspecified)	Ba CapD inh -5.18
CC(=O)c1ccc2c(c1)CCO2	none
CCN(CC)c1ccc(CNc2ccc3c(c2)ncn3C(C)(C)C)cc1	Ba CapD inh -4.62
CC(=O)/C(=C/Nc1ccc(I)cc1)c1ccccc1	none
CCOC(=O)CCc1c(C)nn2cnnc2c1C	none
CCCNC(=O)Cc1ncn[nH]1	none
Cc1ccccc1N1CCN(C(=O)OCCc2ccccc2F)CC1	none
COc1cc(OC)c(OC)cc1/C=C1/SC(=S)N(CC(=O)O)C1=O	Ba CapD inh -3.78
C=C1C(C(=O)NCc2ccco2)C1C(=O)NCc1ccco1 (stereo unspecified)	Ba CapD inh -10
CC1=NN(c2ccccc2)C(=O)/C1=C/c1coc2ccccc2c1=O	none
Cc1cc(=O)oc(C)c1C(=O)NCc1ccccc1	Ba CapD inh -3.69
CN(C)/C=C/C(=O)c1ccc(S(=O)(=O)c2ccccc2)cc1	none
C=CCN1C(=O)NC(=O)/C(=C/c2ccco2)C1=O	none
Cc1ccc(N=Cc2ccco2)c(C)c1	none
Cc1cccc(C)c1NC(=O)Cn1nnc(C(=O)NCc2ccccc2Cl)c1N	none
CC(=O)C1=C(C)NC(=O)C1CC(=O)O (stereo unspecified)	none
N=C1S/C(=C/c2ccc(-c3ccccc3[N+](=O)[O-])o2)C(=O)N1c1nonc1N	none
COCCNC(=O)c1ccc(NCc2ccccc2OC)c(S(=O)(=O)Nc2cccc(C(F)(F)F)c2)c1	none
NC(=S)N/N=C/c1ccco1	none
CCC/C=C/COC(=O)NCCc1c[nH]c2ccc(OC)cc12	none
COc1ccc(Br)c(-c2nc(-c3cccs3)no2)c1	none
O=C(NCc1ccco1)C1c2ccccc2Oc2ccccc21	none
CC(=O)n1c(=S)[nH]c2ccccc21	Ba CapD inh -5.2
CCOC(=O)CC(=O)CSc1nc2sc(C(=O)OCC)c(C)c2c(=O)n1CCc1ccccc1	none
COc1cc(/C=C2/C(=N)N3C(=NC2=O)SN=C3S(=O)(=O)C(C)C)cc(Cl)c1OC(=O)c1ccco1	none
COc1ccc(/C=C2\CN(C)CC3=C2OC(N)=C(C#N)C3c2ccc(OC)c(OC)c2)cc1OC (stereo unspecified)	none
CCN(CC)C(=N)/C(C#N)=N\Nc1ccc(C)cc1	none
CC1=NN(c2ccc(Cl)c(C(=O)O)c2)C(=O)/C1=C/c1cn(Cc2ccccc2)c2ccccc12	none
CC(NC(=O)c1nc2ncccn2n1)c1ccccc1 (stereo unspecified)	none
C(=Nc1ccccc1)c1ccccc1	none
O=C(CSc1nc2[nH]ncc2c(=O)n1-c1cccc(C(F)(F)F)c1)NCc1cccc(Cl)c1	none
CN1CCN(Cc2c(O)ccc3c(=O)c(Oc4ccccc4Br)c(C(F)(F)F)oc23)CC1	none
C=CCN1C(=O)/C(=C\c2ccc(-c3ccc(Cl)c([N+](=O)[O-])c3)o2)C(=O)NC1=S	none
CCOc1cc(C2C(C(=O)OC)=CN(Cc3ccc(OC)c(OC)c3)C=C2C(=O)OC)cc(Br)c1OCC	none
COc1ccc(C(O)(C(=O)NN(C(=O)c2ccccc2)c2ccccc2C)c2ccc(OC)cc2)cc1	none
CC1=C(C(=O)OCCOc2ccccc2)C(c2cc3c(cc2Br)OCO3)NC(=O)N1C (stereo unspecified)	none
N#C/C(=C\C=C\c1ccco1)c1nc2c(s1)CCCC2	none
Cc1cc2cc(CNS(=O)(=O)c3ccccc3)ccc2[nH]1	none
O=C(CSc1nnc(-c2ccco2)c(-c2ccco2)n1)Nc1ccc(C(=O)O)cc1	Ba CapD inh -10.9
Cc1ccc2c(=O)cc(-c3ccc(F)cc3)oc2c1	none
CCCCCCCCCOC1OC(COC(C)=O)C(OC(C)=O)C(OC(C)=O)C1NC(C)=O (stereo unspecified)	none
CCN(CC)c1ccc(CNc2ccc3c(c2)ncn3C)cc1	none
COc1ccc(Nc2nc3nonc3nc2Nc2ccc(OC)cc2)cc1	none
O=[N+]([O-])c1cccc(-c2csc(-c3cccnc3)n2)c1	none
N#C/C(=C\C=C\c1ccco1)C(N)=S	Ba CapD inh -12
CC1=NN(c2ccccc2)C(=O)/C1=C/c1cn(CC(O)CN2CCCCC2)c2ccccc12 (stereo unspecified)	Ba CapD inh -4.83
CC(C)C(=O)N(c1ccc2oc(=O)sc2c1)S(=O)(=O)c1cccs1	none
O=C(O)/C=C/c1cccc(NS(=O)(=O)c2cccc3cccnc23)c1	none
Cc1nc2ccn(Cc3ccccc3)c(=O)c2cc1C(=O)N1CCCC1	none
CC(C)S(=O)(=O)C1=NSC2=NC(=O)/C(=C\c3ccco3)C(=N)N21	Ba CapD inh -3.77
Fc1ccc(N2CCN(Cc3ccnc(Cl)c3)CC2)cc1	none
CC(C)(C)C(=O)Nc1ncnc2sc3c(c12)CCCC3	none
CC(=O)n1c(=O)sc2ccccc21	none
COc1cc(OC)nc(CN2CCN(C(=O)c3cccc(C(F)(F)F)c3)CC2)n1	none
CCOC(=O)c1sc2ncnc(N3CCc4ccccc4C3)c2c1C	none
C/C(=N\O)c1ccc2c(c1)CCO2	none
CC(C)(C)c1ccccc1NS(C)(=O)=O	none
CN(C)/C=C/C(=O)c1ccccc1	Ba CapD inh -4.9
Cc1cc(C)n(-c2ccc(S(N)(=O)=O)cc2)n1	none
CN(C)/C=C1\SC(=O)N(c2ccccc2)C1=O	Ba CapD inh -6.4
C=CCN1C(=O)/C(=C/c2ccco2)C(=O)NC1=S	Ba CapD inh -4.7
O=C1CSC(=S)N1/N=C/c1cccnc1	Ba CapD inh -4.04
Cc1ccc(N=C2NC(=O)/C(=C\c3ccc(-c4ccc(C(=O)O)cc4)o3)S2)cc1	none
CN(C)c1nc2nonc2nc1Nc1ccc(F)cc1	Ba CapD inh -5.19
CS(=O)(=O)c1ccc(C(=O)Nc2ccccc2)cc1	Ba CapD inh -2.9
CCCC(CCC)C(=O)Nc1cccc(-c2nc3ncccn3c2C)c1	none
CC(=O)Nc1ccc(NC(=O)C(C)OC(=O)C2CC2)cc1 (stereo unspecified)	none
COc1ccc2oc(=Nc3ccc(C(=O)O)cc3)c(C(=O)Nc3cc(Cl)ccc3OC)cc2c1	none
Clc1ccccc1-c1csc(-c2ccncc2)n1	none
COc1cccc(OCC(=O)NCC(C)C)c1	none
O=C(O)CCCC(=O)Nc1ccccc1Oc1ccccc1	Ba CapD inh -2
COc1ccc(OC)c(/C=C2/SC(=S)N(CC(=O)O)C2=O)c1	none
COc1ccc(-n2cccc2/C=C2/SC(=Nc3ccc(F)cc3)NC2=O)cc1	none
O=C(O)c1cc2sccc2nc1C(F)(F)F	none
O=C1CN(c2cc(Cl)cc(Cl)c2)C(=O)CN1/N=C/c1cccnc1	none
N#CC1=C(SCC(N)=O)NC(=O)CC1c1ccccc1 (stereo unspecified)	none
O=C(NCC12CC3CC(CC(C3)C1)C2)c1cc(-c2ccccc2F)no1	none
CCN1C(=O)/C(=C\c2ccc(C(C)C)cc2)SC1=S	none
COc1ccc(C(=O)CSc2nnc(-c3ccco3)c(-c3ccco3)n2)cc1	none
